Only some compounds are listed: those with a hit (about 6% of all), similar ones and a draw of the others.
D1 potentiator: Potentiators of Human D1 Dopamine Receptor: qHTS. D(1A) dopamine receptor (Homo sapiens), P21728. HEK293 TREx D1 cells, calcium flux, dopamine EC20 potentiation. potentiation, % at 10 µM. 360,000 tested, 0.036% active; in the data active = potentiation above about 30%
D1 agonist: Allosteric Agonists of the Human D1 Dopamine Receptor: qHTS. activation, % at 2 µM. D(1A) dopamine receptor (Homo sapiens), P21728. HEK293 T-REx D1 cells, calcium flux, agonist mode. 360,000 tested, 1% active. AID 504660, 2011; in the data active = activation above about 30%
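Agonism was scored from calcium flux recorded over 180 s (1 read/s) after pintool compound addition, following a 10-cycle baseline. Cells were inducible force-coupled HEK293 TREx D1, plated overnight at 30 C and loaded with no-wash calcium dye.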
DRD3 agonist: qHTS of D3 Dopamine Receptor Agonist: qHTS | D3R DiscoveRx beta-arrestin cells, luminescence, 90 min | max activation, % | 410,000 tested, 0.58% active | AID 652048, 2013; in the data active = max activation above about 30%
Target sequence (P35462 whole entry, looked up): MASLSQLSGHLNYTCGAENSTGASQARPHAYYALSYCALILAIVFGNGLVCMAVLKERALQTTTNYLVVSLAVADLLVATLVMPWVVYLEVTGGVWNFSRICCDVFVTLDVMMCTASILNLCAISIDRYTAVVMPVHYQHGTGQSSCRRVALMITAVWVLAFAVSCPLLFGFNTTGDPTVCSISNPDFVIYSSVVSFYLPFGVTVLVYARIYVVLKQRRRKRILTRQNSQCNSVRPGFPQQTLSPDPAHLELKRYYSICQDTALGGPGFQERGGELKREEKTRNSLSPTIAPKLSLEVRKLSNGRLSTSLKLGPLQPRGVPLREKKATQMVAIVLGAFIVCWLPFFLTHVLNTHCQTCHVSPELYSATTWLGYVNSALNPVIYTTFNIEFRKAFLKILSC
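Agonist-mode cell screen: cells plated at 1500/well and incubated overnight at 37 °C, then exposed to library compounds for 90 min at 37 °C. Detection reagent was added for 30–60 min at room temperature, and luminescence was read.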
DRD3 antagonist: qHTS of D3 Dopamine Receptor Antagonist: qHTS; 360,000 tested, 2.5% active; D(3) dopamine receptor (Homo sapiens), P35462; D3R cells, DiscoveRx beta-arrestin luminescence, antagonist mode; hits give low values; AID 652054, 2013; max response, negative = inhibition, %; in the data active = max response below about -50%; inconclusive = no clear call, values can overlap the other calls
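Cells plated overnight at 1500 cells/well, then exposed to library compounds with dopamine controls for 90 minutes at 37 degrees C. DiscoveRx reagent added for 30–60 minutes at room temperature; luminescence read, quantitative HTS format.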
D1 antag: Antagonist of Human D 1 Dopamine Receptor: qHTS; D(1A) dopamine receptor (Homo sapiens), P21728; HEK293 TREx D1 cells, calcium flux, dopamine EC80; hits give low values; activity change, negative = inhibition, % at 10 µM; 360,000 tested, 3.2% active; in the data active = activity change below about -30%
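Inducible Hek293 Trex D1 cells (tetracycline, overnight, 30 C). Calcium dye 30–90 min RT. Antagonist mode: EC80 dopamine added after 180 s compound read.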
Hits are given with their value; ! = repeats disagree.

For Cc1cccc2c1-c1sc(C(=O)NCCCN3CCN(c4cccc(Cl)c4)CC3)cc1CO2 the results were D1 potentiator inactive, D1 agonist inactive, DRD3 agonist inactive and D1 antag inactive.
`CCS(=O)(=O)N1CCC(C(=O)NCc2ccc(F)cc2Cl)CC1` gave D1 potentiator inactive, D1 agonist inactive, DRD3 agonist inactive, DRD3 antagonist inactive and D1 antag inactive.
`O=[N+]([O-])c1ccc(CN2CCN(c3ccccc3)CC2)o1` gave D1 potentiator inactive, D1 agonist inactive, DRD3 agonist inactive, DRD3 antagonist inactive and D1 antag inactive.
For COc1cccc(NC(=O)c2sc3nc(C)c(C(=O)Nc4ccc(C)cc4C)c(-c4sccc4C)c3c2N)c1 the results were D1 potentiator inactive, D1 agonist inactive, DRD3 agonist inactive and D1 antag inactive.
`CCOC(=O)c1cnc2ccc(OCC)cc2c1N1CCN(c2ccccc2)CC1` gave D1 potentiator inactive, D1 agonist inactive, DRD3 agonist inactive, DRD3 antagonist -65 and D1 antag inactive.
For Cc1ccc(-c2csc(C(C)(O)c3ccc(F)c(F)c3)n2)cc1C (centres undefined) the results were DRD3 agonist inactive and DRD3 antagonist -69.
Screening Cc1ccc(OCC(=O)N(Cc2ccco2)Cc2ccco2)cc1 returned D1 potentiator inactive, D1 agonist inactive, DRD3 agonist inactive and D1 antag inactive.
For Cn1ccnc1Sc1cc(NCCCO)c([N+](=O)[O-])c2nonc12 the results were D1 potentiator inactive, D1 agonist inactive, DRD3 agonist inactive, DRD3 antagonist -112.0 and D1 antag inactive.
Screening O=C(NC(=S)NCc1ccco1)c1ccc(Br)cc1 returned D1 potentiator inactive, D1 agonist inactive, DRD3 agonist inactive, DRD3 antagonist inactive and D1 antag inactive.
For COc1ccccc1Nc1c2c(nc3ccccc13)CCC2 the results were D1 potentiator inactive, D1 agonist inactive, DRD3 agonist inactive, DRD3 antagonist inactive and D1 antag -38.1.
Screening CN(C)c1ccc(/C=C(\C#N)C(=O)c2ccccc2)cc1 returned D1 potentiator inactive, D1 agonist 401, DRD3 agonist inactive, DRD3 antagonist inactive and D1 antag -39.
Screening CCCn1c2ccccc2c2cnn(CC(=O)NCc3cc(OC)ccc3OC)c(=O)c21 returned D1 potentiator inactive, D1 agonist inactive, DRD3 agonist inactive and D1 antag inactive.
Screening Cc1ccc(Cl)cc1N1CCN(C(=O)C2CCN(Cc3nc(-c4cccc(Cl)c4)oc3C)CC2)CC1 returned D1 potentiator inactive, D1 agonist inactive, DRD3 agonist inactive and D1 antag inactive.
OC(CNC1CCCCC1)CON=C1CCSc2c(Cl)cccc21 (centres undefined) was read as DRD3 agonist inactive and DRD3 antagonist -66.
Oc1ccc(Oc2ccc3c(C(F)(F)F)cc(C(F)(F)F)nc3n2)cc1 was read as D1 potentiator inactive, D1 agonist inactive, DRD3 agonist 44, DRD3 antagonist inactive and D1 antag inactive.
`CCc1cccc(NC(=O)CCCSc2nc3ccccc3[nH]2)c1` gave D1 potentiator inactive, D1 agonist inactive, DRD3 agonist inactive, DRD3 antagonist inactive and D1 antag -35.9.
For CSc1cccc(NC(=O)CCc2ccccc2)c1 the results were D1 potentiator inactive, D1 agonist inactive, DRD3 agonist inactive, DRD3 antagonist inactive and D1 antag inactive.
Screening COc1ccc2c(=O)c(Oc3ccc(C(=O)O)cc3)c(C(F)(F)F)oc2c1 returned D1 potentiator inactive, D1 agonist inactive, DRD3 agonist inactive, DRD3 antagonist inactive and D1 antag -30.3.
CCc1cccc(C)c1NC(=O)CSc1nc2ccccc2nc1Cc1ccccc1 was read as D1 potentiator inactive, D1 agonist inactive, DRD3 agonist inactive and D1 antag inactive.
For CCn1nc(-c2ccccc2)c2nc3ccccc3nc21 the results were D1 potentiator inactive, D1 agonist 98, DRD3 agonist inactive, DRD3 antagonist inactive and D1 antag inactive.
`Cn1cc(CN2CCC(CO)(CCCc3ccccc3)CC2)c(-c2ccccc2)n1` gave D1 potentiator inactive, D1 agonist 47, DRD3 agonist inactive, DRD3 antagonist inactive and D1 antag inactive.
CCN1CCCC1CN(Cc1cc2ccc(C)cc2[nH]c1=O)C(=S)Nc1ccccc1C(=O)OC (centres undefined) was read as D1 potentiator inactive, D1 agonist inactive, DRD3 agonist inactive, DRD3 antagonist -64.8 and D1 antag inactive.
`O=[N+]([O-])c1ccc(N/N=C/c2c[nH]c3ccccc23)c(S(=O)(=O)Nc2ccc(Cl)cc2)c1` gave D1 potentiator inactive, D1 agonist 45, DRD3 agonist inactive, DRD3 antagonist inconclusive and D1 antag inactive.
For CCOC(=O)C1CCN(C(=O)CS(=O)(=O)Cc2nc(-c3ccccc3Cl)oc2C)CC1 the results were D1 potentiator inactive, D1 agonist inactive, DRD3 agonist inactive, DRD3 antagonist inactive and D1 antag -40.
`O=C(NCCc1ccncc1)Nc1ccc(Cl)cc1` gave D1 potentiator inactive, D1 agonist inactive, DRD3 agonist inactive, DRD3 antagonist inactive and D1 antag inactive.
COc1ccc(OC)c(NC(=O)CN2CCC(C(=O)c3ccc(C)cc3)CC2)c1 was read as D1 potentiator inactive, D1 agonist inactive, DRD3 agonist inactive, DRD3 antagonist inconclusive and D1 antag inactive.
CCC(CC)=N/N=C/c1c(O)n(CC)c2cc(C3=NNC(=O)CC3)ccc12 was read as D1 potentiator inactive, D1 agonist inactive, DRD3 agonist inactive, DRD3 antagonist -53.0 and D1 antag inactive.
O=C(CSc1nccn1-c1ncc(C(F)(F)F)cc1Cl)c1ccc(Cl)cc1 was read as D1 potentiator inactive, D1 agonist inactive, DRD3 agonist inactive, DRD3 antagonist -106.8 and D1 antag inactive.
COc1cccc(NC(=S)N(CCC(C)C)C(C)c2ccncc2)c1 (centres undefined) was read as D1 potentiator inactive, D1 agonist inactive, DRD3 agonist inactive, DRD3 antagonist inactive and D1 antag inactive.
Screening CCc1ccc(CN(C)CC(O)COc2cccc3ccccc23)cc1 (centres undefined) returned D1 potentiator inactive, D1 agonist inactive, DRD3 agonist inactive, DRD3 antagonist inactive and D1 antag inactive.
`O=C(OCCN1CCCCC1)c1ccc(Cl)cc1` gave D1 potentiator inactive, D1 agonist inactive, DRD3 agonist inactive, DRD3 antagonist -78 and D1 antag inactive.
`CC(Sc1nnc(C2CC2)n1C)C(=O)Nc1ccc(N2CCOCC2)cc1` (centres undefined) gave D1 potentiator inactive, D1 agonist inactive, DRD3 agonist inactive, DRD3 antagonist inactive and D1 antag inactive.
O=[N+]([O-])/C=C/c1cn(Cc2ccc(Cl)cc2)c2ccccc12 was read as D1 potentiator inactive, D1 agonist inactive, DRD3 agonist inactive, DRD3 antagonist -53 and D1 antag inactive.
